Screening results from PubChem.
DAX1 inh-1 – inhibits human nuclear receptor DAX1; P51843; HEK293 Gal4-DAX1 luciferase reporter, luminescence; 0.99% of 340,000 active; AID 504766; inhibition, % at 6.75 µM;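 active = inhibition above the mean over all tested compounds plus 3 SD, cut at about 4.2% in these data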;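 also: 0% = DAX1-transfected cells with DMSO and 100% = empty-vector control cells with DMSO; inhibition shows as a rise in luminescence from relieved DAX1 repression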
Target sequence (P51843 207-470 limits assumed): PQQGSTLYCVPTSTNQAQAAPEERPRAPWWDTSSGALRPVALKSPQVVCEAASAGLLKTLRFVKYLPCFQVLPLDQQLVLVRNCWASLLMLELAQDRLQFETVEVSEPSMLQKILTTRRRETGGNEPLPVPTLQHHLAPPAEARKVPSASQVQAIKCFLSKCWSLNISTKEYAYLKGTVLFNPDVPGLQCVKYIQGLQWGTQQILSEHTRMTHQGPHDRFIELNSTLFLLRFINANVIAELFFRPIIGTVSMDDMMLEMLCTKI
hcDAF12 agonist – H. contortus DAF-12 activation, primary screen; 1.4% of 370,000 active; activation, % at 6.8 µM; HEK293 hcDAF-12 lit1-tk-luc reporter, luminescence; 0% DMSO, 100% Δ7-dafachronic acid;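 active = activation above the mean of all tested compounds plus 3 SD, cut at about 5.5% in these data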;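 also: 100% = response to 3 µM Δ7-dafachronic acid high control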
DAX1 inh-2 – DAX1 (NR0B1) inhibition, primary screen. HEK293T StAR-luciferase reporter, SF-1/DAX-1 repression relief. inhibition, % at 6.8 µM. 1.1% of 370,000 active;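 active = inhibition above the mean over all tested compounds plus 3 SD, cut at about 3.6% in these data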;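 also: 0% = DAX-1 cells with DMSO and 100% = cells lacking DAX-1 with DMSO; higher inhibition means more luminescence from relief of DAX-1 repression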
AHR activator – activates the human aryl hydrocarbon receptor; AHR-responsive luciferase reporter cells, luminescence; activation, % at 5 µM; 2.5% of 320,000 active; AID 2796; in the data active = activation above about 47%;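 also: 0% = vehicle wells and 100% = reference agonist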
ssDAF12 agonist – activators of S. stercoralis DAF-12 nuclear receptor; HEK293 ssDAF-12/GRIP1 lit1-tk-luc reporter, luminescence; % of 3 µM dafachronic acid response; 1% of 370,000 active; activation, % at 6.8 µM;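 active = activation above the mean over all tested compounds plus 3 SD, cut at about 0.9% in these data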;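 also: 0% = DMSO-only wells and 100% = 3 µM delta7-dafachronic acid wells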
hgDAF12 agonist – activates the H. glycines DAF-12 receptor ligand-binding domain; HEK293 GAL4-hgDAF12 UAS-luciferase reporter, agonist luminescence; normalized to butyrate control; 1.8% of 370,000 active; activation, % at 6.8 µM;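 active = activation above a cutoff set at the mean of all screened compounds plus 3 SD, cut at about 10% in these data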;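 also: 0% = DMSO wells and 100% = sodium butyrate wells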
* hit, by the source's call; x = no result given. The list is not random: actives were taken first. Their share in the collection is about 5.7%.

SMILES | DAX1 inh-1 | hcDAF12 agonist | DAX1 inh-2 | AHR activator | ssDAF12 agonist | hgDAF12 agonist
O=C(NCc1cccs1)C1CC(=O)N(c2ccc(Cl)cc2)C1 (configuration not stated) | -1 | 1 | 0 | 1 | 0 | 0
O=c1sc(Nc2ccccc2)nc2ccsc12 | 2 | 6.2* | 2 | 0 | 0 | 9
O=C(c1ccccc1)c1cc([N+](=O)[O-])ccc1N1CCCC1 | -1 | -2 | -2 | 5 | -2 | -4
Cc1cccc(NC(=O)c2onc3c2CCCC3)n1 | -4 | 5 | 4.1* | 9 | 0 | 13*
COc1ccc(NC(=O)C2Cc3cc(S(=O)(=O)N4CCCCC4)ccc3N2C(C)=O)cc1Cl (configuration not stated) | -1 | -2 | 0 | 6 | -1 | -1
N/C(=N\OC(=O)/C=C/c1ccccc1)c1ccc(Cl)cc1 | x | -2 | 0 | -3 | -1 | 4
O=C(Nc1cccc(-c2cn3cccnc3n2)c1)c1ccc2c(c1)OCO2 | 1 | -1 | -1 | 49* | -2 | 4
COc1ccc(OC)c(S(=O)(=O)Nc2cc3c4c(c2)CCN4C(=O)CC3)c1 | 2 | 0 | 3 | 6 | -1 | 0
CC(C)(C)c1ccc(C(=O)Nc2cccc(S(=O)(=O)NC3=NCCC3)c2)cc1 | 0 | 3 | 4.0* | 3 | -1 | 8
O=C(c1ccccn1)C1CCCN(Cc2nc(Cc3cccc(F)c3)no2)C1 (configuration not stated) | 4.4* | -3 | -1 | 3 | -1 | -5
O=C(Nc1ccc2c(c1)OCO2)N1CCCc2ccccc21 | 2 | 1 | 1 | 56* | -1 | 6
CSc1ccccc1NC(=O)COC(=O)Cc1ccsc1 | 1 | 2 | 0 | 27 | -1 | 0
O=C(c1ccc2oc(CCCc3ccccc3)nc2c1)N1CCCCC1CO (configuration not stated) | 1 | 1 | 3.8* | x | 0 | 8
O=C(COC(=O)/C=C/c1ccccc1Cl)NCC1CCCO1 (configuration not stated) | 0 | -1 | 0 | -2 | -2 | 1
CCOC(=O)/C(C#N)=C\N(C)C | 2 | 0 | 0 | -1 | -1 | 0
O=C(CCN1C(=O)/C(=C/c2ccccc2F)SC1=S)N[C@@H](CO)Cc1ccccc1 | 1 | 1 | 0 | 0 | -1 | 1
COCCNC(=O)c1ccc2c3n(nc2c1)-c1ccc(Cl)cc1CO3 | 2 | 3 | 1 | 4 | -1 | 7
FC(F)(F)c1cccc(OCc2noc(-c3ccsc3)n2)c1 | 5.5* | -1 | 0 | -2 | -1 | 1
CC1CCCC(NCC(=O)Nc2ccc(C(N)=O)cc2)C1C (configuration not stated) | 0 | -1 | 1 | -3 | 1.7* | 6
N#C/C(=N\Nc1ccccc1)C(=N)N1CCCCCC1 | 6.8* | 5 | 2 | 14 | 1 | 10
CN(C)CCNc1oc(-c2ccccc2F)nc1C#N | 5.9* | 0 | -1 | 1 | -2 | 0
O=C(N/N=C/c1cccs1)c1c[nH]c2ccccc12 | 3 | 3 | 1 | 154* | -1 | 6
Cc1cc(C)c2nc(/N=C(\N)NC(=O)Nc3ccccc3)nc(C)c2c1 | -1 | -4 | -1 | 70* | -2 | -1
Cc1ccc(N(CCC#N)C(=O)CCl)cc1C | -3 | -2 | -2 | -4 | -2 | -1
COc1ccc(NC(=O)C2(C)Cc3c(-c4ccc5c(c4)OCO5)ccnc3O2)cc1 (configuration not stated) | x | -2 | -4 | x | -1 | 3
SMILES | DAX1 inh-1 | hcDAF12 agonist | DAX1 inh-2 | AHR activator | ssDAF12 agonist | hgDAF12 agonist
CC(=O)N1CCN2C(=O)C1CCCC(=O)c1cc(C3CCCCC3)ccc12 (configuration not stated) | 4.3* | -1 | 1 | 0 | 0 | 2
CCN(CC)CCNC(=O)c1cc2c(-c3cccc(OC)c3)nn(C)c2s1 | 0 | 5 | 1 | 48* | 1.2* | 4
O=C1Nc2ccccc2N(O)N1c1ccc(Cl)cc1 | -2 | -2 | 0 | 16 | 0 | -1
Cc1ccc(CC23CN4CCN(CC(C4)C2O)C3)c(C)c1 (configuration not stated) | 1 | 0 | -1 | 0 | -1 | 1
O=C(CSc1ccc(-c2cccnc2)nn1)N1CCCc2ccccc21 | x | 1 | 0 | 48* | -1 | 0
COc1ccc(-c2n[nH]c(=S)n2/N=C/c2cccn2C)cc1 | 1 | -1 | 0 | 70* | -1 | 0
CCCN(CCC)C(=O)C1CC(=O)OC12CCOC(C)(C)C2 (configuration not stated) | 0 | 1 | 0 | -1 | 0 | 2
O=C(Nc1nnc(-c2ccco2)s1)C1CCCCC1 | 3 | 2 | 1 | -4 | 0 | 7
CN(C)c1ccc(N/C=C/C(=O)c2ccco2)cc1 | 4.3* | 1 | 1 | 27 | 0 | 4
COc1ccc(-n2c(CNC(=O)c3cccs3)n[nH]c2=S)cc1 | 0 | -2 | 0 | 3 | -2 | 1
COc1ncc(-c2ccc(N3C(c4ccsc4)=Cc4ccc(F)cc4C3CC(=O)c3ccco3)cc2)cn1 (configuration not stated) | x | 1 | -1 | x | -1 | 2
Cc1ccc(NC(=O)Nc2nc3ccccc3s2)cc1NC(=O)Nc1nc2ccccc2s1 | 1 | 0 | 0 | 54* | -1 | 0
CCCCN1C(=O)C(CC(=O)NC(c2ccccc2)c2ccccc2)CC(C(=O)N(CC)CC)=C1C (configuration not stated) | 0 | -2 | 1 | x | -1 | -1
Cn1c(O)c(N=NC(=O)Cc2c[nH]c3ccccc23)c2ccccc21 | 2 | 0 | -1 | x | -1 | -4
Cn1c(N2CCOCC2)c(/C=N/O)c2ccccc21 | 7.5* | 5 | 0 | 46 | 0 | 1
CSc1nc(C)cc(Oc2ccc(=O)[nH]n2)n1 | 5.8* | 0 | 0 | 0 | -1 | -3
Cc1c(Cl)c([N+](=O)[O-])nn1CCCC(=O)O | -1 | 0 | 0 | -1 | -1 | -1
C#CCn1c2ccccc2c(=O)n1C(C)CBr (configuration not stated) | x | 1 | 2 | x | 1.1* | 4
CC(N)c1csc(Nc2nncc3ccccc23)n1 (configuration not stated) | x | 3 | 0 | x | -1 | 4
Oc1ccc(/C=N/Nc2nccnc2Cl)cc1 | 2 | 3 | 2 | 24 | 1 | 12*
